This is an account of results in article PMC4552634, “A New Set of Chemical Starting Points with Plasmodium falciparum Transmission-Blocking Potential for Antimalarial Drug Discovery” (PLoS ONE, 2015).

Out of some 13,000 compounds screened, about 3,200 (25%) showed an effect of 50% or more. This is one part of the list.

The assay deals with P. falciparum stage V gametocytes. Further details: BacTiter-Glo ATP luminescence viability of purified stage V gametocytes in 384-well plates, per cent inhibition versus DMSO. Conditions: 48 h, 5 µM; inhibitor.
For `CCN1CCN(c2cc(C)c3cc(NC(=O)c4ccc(Br)o4)ccc3n2)CC1` [TCMDC-123600], the “% Inhibition” value is 1.193%.
In the case of `CC(=O)c1ccc(-c2ccccc2)s1` [TCMDC-123882] it was -10.02%.
`COc1ccc(C2SCC(=O)N2CCc2ccc(OC)c(OC)c2)cc1` (stereo not drawn) [TCMDC-125738]: the “% Inhibition” value came out at 0.3725%.
Turning to `CCN1CCN(CCCNc2c3ccc(Cl)cc3nc3ccc(OC)cc23)CC1` [TCMDC-137586], the “% Inhibition” value came out at 86.55%.
Consider `CC(C)NCc1ccc(-c2cccc(NC(=O)c3cccc(Cl)c3)c2)cc1` [TCMDC-132642], for which the “% Inhibition” value is recorded as 18.79%.
Turning to `CCN(CC)CCCC(C)Nc1ccnc2cc(Cl)ccc12` (stereo not drawn) [TCMDC-123988], the “% Inhibition” value was 8.457%.
Consider `CC(C)NCc1ccc(-c2cccc(NC(=O)c3ccc(Cl)cc3)c2)cc1` [TCMDC-132629], for which the “% Inhibition” value was -59.93%.
With `CN(CCON1C(N)=NC(N)=NC1(C)C)c1ccccc1` [TCMDC-131733], the “% Inhibition” value is 4.514%.
On to `CC(=O)c1ccc2cc(C(=O)NC3CCC(CCN4CCc5ccc(-c6noc(C)n6)cc5CC4)CC3)[nH]c2c1` (stereo not drawn) [TCMDC-140072], for which the “% Inhibition” value was -66.89%.
As to `COc1ccc(CN2CCC(CNCCc3c(Cl)cccc3Cl)CC2)cc1` [TCMDC-141345], the “% Inhibition” value was found to be 89.6%.
As to `Cc1ccc(NC(=O)c2ccc3ncccc3c2)cc1OC1CCN(CCC(C)C)CC1` [TCMDC-133975], the “% Inhibition” value was 32.86%.
As for `O=[N+]([O-])c1ccc2nccnc2c1` [TCMDC-123943], the “% Inhibition” value is reported as 28.42%.
Then `CC(C)NC(=O)Cn1cc(C2CCN(CC3CCN(C(=O)/C=C/c4ccc(Cl)c(Cl)c4)CC3)CC2)c2ccccc21` [TCMDC-134172], with -9.49%.
`CCn1c(-c2nonc2N)nc2c(-c3cccc(NC(=O)NC45CC6CC(CC(C6)C4)C5)c3)ncc(OCCCN)c21` [TCMDC-136246]: the “% Inhibition” value was 20.74%.
As for `NC(N)=NN=Cc1c2ccccc2c(Cl)c2ccc(Cl)cc12` [TCMDC-137911], the “% Inhibition” value is given as 98.76%.
As for `Cc1cccc(-c2nc3[nH]c(=O)cc(NC(=O)C(C)C)n3n2)c1` [TCMDC-125001], the “% Inhibition” value was -2.254%.
For the compound `C=CCOC(=O)N1CCC(CNCc2cccc(-c3cccc(-c4nc5ccccc5[nH]4)c3)c2)C1.O=C(O)C(F)(F)F` (stereo not drawn) [TCMDC-133046], the “% Inhibition” value amounted to -7.738%.
With `COc1cccc(C2CCCN(CCCCNC(=O)c3ccc(NC(=O)c4ccc(Cl)cc4)cc3)C2)c1` (stereo not drawn) [TCMDC-138283], the “% Inhibition” value is listed as 16.5%.
`O=C(O)C(F)(F)F.c1ccc(CNCc2ccc(-c3ccc(-c4nc5ccccc5[nH]4)cc3)cc2)cc1` [TCMDC-132711]: the “% Inhibition” value is -28.39%.
Then `c1ccc(CNc2nc(NCCc3cnc[nH]3)nc(N3CCCC4CCCCC43)n2)cc1` (stereo not drawn) [TCMDC-139742], with 0.6761%; and `CCCCn1c(Sc2ccc(C#N)c([N+](=O)[O-])c2)nnc1-c1ccc(OC)cc1` [TCMDC-135583], with 19.44%.
Consider `O=C(NC1CCC(CN2CCC(c3c[nH]c4ccccc34)CC2)CC1)c1cc2ccccc2o1` (stereo not drawn) [TCMDC-139764], for which the “% Inhibition” value is listed as 94.95%.
For the compound `CN(C)CCNc1cc(-c2ccc3ccccc3c2)nc2ccccc12` [TCMDC-124260], the “% Inhibition” value is given as 3.28%.
As to `CCN(CCCN1CCCCC1)c1nccc(Nc2ccc(Cl)cc2)n1` [TCMDC-137046], the “% Inhibition” value is 6.161%.
On to `Cc1nc2nc(N)nc(N)c2c(C)c1Cc1cccc(F)c1` [TCMDC-137652], for which the “% Inhibition” value was determined as -9.941%.
For the compound `Cc1cc2nc(-c3ccc(C(=O)NC4CCN(Cc5ccccc5)CC4)s3)[nH]c2cc1C` [TCMDC-140513], the “% Inhibition” value is on record as 1.433%.
Then `CCN(CCCN1CCCCC1)c1cc(C)nc(Nc2ccc(C)c(Br)c2)n1` [TCMDC-132436], with 25.65%; and `Cc1cccc(-c2ccc(NC(=O)C3CCN(Cc4cccc(O)c4)CC3)cc2)c1` [TCMDC-124641], with 44.56%; and `Nc1ccc(-c2csc(Nc3ccncc3)n2)cc1` [TCMDC-138715], with -22.32%.
In the case of `CCOC(=O)NC1=NC(C)(C)N(OCCCOc2cc(Cl)c(Cl)cc2Cl)C(NC(=O)OCC)=N1` [TCMDC-131743] it was 1.787%.
Take `COc1ccc(C2c3ccccc3-c3nc(N)nc(N)c3C2C)cc1` (stereo not drawn) [TCMDC-137992]: the “% Inhibition” value was found to be 31.51%.
In the case of `Clc1cc(Cl)c2c(c1)C(NCCCNc1nc3ccccc3[nH]1)CCO2` (stereo not drawn) [TCMDC-139802], the “% Inhibition” value is on record as -25.37%.
Turning to `COC(=O)c1ccc(N2CCN(CCCCNC(=O)c3ccc(NC(=O)c4ccc(Cl)cc4)cc3)CC2)c(OC)c1` [TCMDC-138526], the “% Inhibition” value is 7.636%.
Then `COCC(=O)Nc1nc2ccccc2[nH]1` [TCMDC-125535], with -0.9845%.
Take `COc1ccc2nc(C)cc(NCc3ccc4ccccc4c3)c2c1.Cl` [TCMDC-138977]: the “% Inhibition” value was determined as 6.085%.
Turning to `COc1ccc2c(NCCc3ccccc3)cc(-c3ccccc3)nc2c1` [TCMDC-138992], the “% Inhibition” value is 28.49%.
For `NC(=O)Nc1ccc2c(Nc3ccc(OCc4ccccc4)cc3)ncnc2c1` [TCMDC-131937], the “% Inhibition” value is 13.28%.
As to `Cn1ccc(-c2cccc(Nc3ccnc4cc(-c5nccs5)ccc34)c2)n1` [TCMDC-138336], the “% Inhibition” value worked out at 105.5%.
Consider `CCOC(=O)c1[nH]c(-c2cccnc2)nc1NC(=S)NCc1ccccc1` [TCMDC-138784], for which the “% Inhibition” value was -4.964%.
`Cc1cccc2nc(-c3cccc(-c4ccc(CN5CCC(C(N)=O)CC5)cc4)c3)[nH]c12.O=C(O)C(F)(F)F` [TCMDC-132697]: the “% Inhibition” value is listed as 21.78%.
Then `CCN(CC)CCCN(C(=O)Nc1cc(F)cc(F)c1)c1nc(-c2ccc(F)cc2)cs1` [TCMDC-136665], with -54.99%; and `CCCC1N=C(N)N=C(N)N1c1ccccc1` (stereo not drawn) [TCMDC-131293], with -19.04%.
Take `CCc1cn2c3c(cc(C(=O)N[C@@H](Cc4ccccc4)[C@H](O)CNC(C)C)cc13)N(C)S(=O)(=O)C2` [TCMDC-135401]: the “% Inhibition” value was -18.09%.
For the compound `COc1cc2ccccc2c(OC)c1CNCCCCCCNCc1c(OC)cc2ccccc2c1OC` [TCMDC-137843], the “% Inhibition” value was determined as 116.8%.
Take `C=CCNC(CCCCC)c1ccc(OCCOc2ccc(C(CCCCC)NCC=C)cc2)cc1` (stereo not drawn) [TCMDC-137483]: the “% Inhibition” value was 106.6%.
For the compound `COc1ccc(CNCc2ccc(-c3cccc(-c4nc5ccc(F)cc5[nH]4)c3)cc2)cc1` [TCMDC-132721], the “% Inhibition” value was -29.84%.
For the compound `O=C(O)c1cc(C(F)(F)F)co1` [TCMDC-124155], the “% Inhibition” value was determined as -1.887%.
In the case of `Cc1ccoc1C(=O)Nc1ccc(-c2cccc(-c3nc4c(C)cccc4[nH]3)c2)cc1` [TCMDC-136837], the “% Inhibition” value turned out to be -21.37%.
In the case of `CCOCc1cn(CC(=O)c2ccc(-c3ccccc3)cc2)c(C)nc1=N` [TCMDC-124243] it was -19.83%; in that of `O=c1cc(NCCCNCc2cc(F)cc(C(F)(F)F)c2)[nH]c2ccccc12` [TCMDC-139726], 25.21%; in that of `Cc1c(Cc2ccccc2Br)cnc2nc(N)nc(N)c12` [TCMDC-137244], -16.64%.
Take `Cn1cc(CN2CCC(CCOC(c3ccccc3)c3ccccc3)CC2)cn1` [TCMDC-136046]: the “% Inhibition” value was 75.05%.
For `CN(C)CCCNCc1ccc(-c2ccc(C(F)(F)F)cc2)cc1` [TCMDC-140011], the “% Inhibition” value is reported as 92.27%.
`CCNc1cc(C)nc(Nc2ccc(NC(=O)c3ccccc3Cl)cc2)n1` [TCMDC-124986]: the “% Inhibition” value was -9.535%.
For `CCCNc1ccc2nccc(CCN3CCC(NCc4ccc5c(n4)NC(=O)CS5)CC3)c2n1` [TCMDC-141591], the “% Inhibition” value was 39.25%.
Then `O=C(NC1CCN(c2ccnc(Nc3ccc(F)cc3)n2)C1)c1cc2ccccc2s1` (stereo not drawn) [TCMDC-133599], with 10.95%; and `CN(C)Cc1ccc(-c2ccc3c(Nc4ccc(Oc5ccccn5)cc4)ccnc3c2)o1` [TCMDC-138425], with 93.82%.
In the case of `COc1ccc(CCNCCCCCCNCCc2ccc(Cl)c(Cl)c2)cc1OC` [TCMDC-131275], the “% Inhibition” value was determined as 106.4%.
In the case of `CNc1ccc(CNCc2cccc(-c3ccc(-c4nc5ccc(C(F)(F)F)cc5[nH]4)cc3)c2)cc1` [TCMDC-132982], the “% Inhibition” value was -73.95%.
For the compound `COC(=O)c1ccc2nc(-c3ccc(C(=O)NCc4ccc(Cl)c(Cl)c4)cc3)[nH]c2c1` [TCMDC-140445], the “% Inhibition” value was found to be 73.87%.
With `CCC(O)c1ccc(Br)cc1NC(=O)c1cccc(Cl)c1` (stereo not drawn) [TCMDC-125394], the “% Inhibition” value came out at 16.03%.
Consider `CC(=NNC(=S)Nc1ccccc1Cl)c1ccccn1` [TCMDC-124278], for which the “% Inhibition” value was 2.359%.
For the compound `O=C(Nc1ccc(OC2CCN(Cc3ccc(F)cc3)CC2)c(Cl)c1)c1ccoc1` [TCMDC-133744], the “% Inhibition” value is 29.48%.
On to `COc1cc(Cc2cnc(N)nc2N)cc(OCCCCc2ccc([N+](=O)[O-])cc2)c1OC` [TCMDC-137901], for which the “% Inhibition” value is 2.332%.
In the case of `Fc1ccc2[nH]c(-c3cccc(-c4ccc(CNCCN5CCNCC5)cc4)c3)nc2c1` [TCMDC-132863], the “% Inhibition” value stood at 90.56%.
In the case of `O=C(NCCCCN1CCC(c2ccc3c(c2OCc2ccncc2)CCCC3)CC1)c1ccc(NC(=O)c2ccc(Cl)cc2)cc1` [TCMDC-138725] it was 119.9%; in that of `OCCN1CCN(Cc2ccc(-c3ccc(-c4nc5ccc(C(F)(F)F)cc5[nH]4)s3)cc2)CC1` [TCMDC-133034], 6.44%.
Then `c1csc(-c2nc(N3CCCC3)ncc2-c2ccsc2)n1` [TCMDC-125373], with 23.84%.
`COc1cccc2cc(C(=O)N[C@@H](CC(C)C)C(=O)N[C@H](/C=N/NC(=O)OC(C)(C)C)CC(=O)OC(C)(C)C)oc12` [TCMDC-136085]: the “% Inhibition” value is 28.48%.
